Among the data in PubChem BioAssay (NCI) are growth values, retold here.

SMILES strings stand for the structures. Several values for one entry are separate records, joined by “and”; a condition that tells them apart may be missing. Identical values can stand only once. The panel holds about 83,000 compounds, 20% with a hit somewhere; the sample as a whole holds those more often.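 For each line, cells grew in 96-well plates with the test compound present at a single concentration for 48 hours.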 Activity calls are given as the source filed them. How the source made its calls: active means growth percent below 10; inactive means the rest.

The assay has as its system HL-60(TB) leukemia. The assay is described as follows: NCI-60 one-dose screen, 48 h (100 = growth as untreated, 0 = no growth, -100 = all killed). The settings on record: 10 µM unless noted.
Turning to `CN1CCN(Cc2ccc(NC(=O)c3[nH]ncc3Nc3ncnc4[nH]ccc34)cc2)CC1`, the growth was -31.4% (active).
`COc1ccc(C2C(C#N)=C(N)Oc3n[nH]c(-c4cccs4)c32)cc1I` (stereo unspecified): the growth is 54.2% (inactive).
For the molecule `N#Cc1c(-c2ccc(Cl)cc2)nc(SCC(=O)NC2=NN=C(c3ccccc3)CS2)[nH]c1=O`, the growth is 4.11% (active).
Regarding `c1ccc(CO[C@H]2CO[C@H]3[C@@H]2OC[C@H]3OCc2ccccc2)cc1`, the growth was 88.4% (inactive).
In the case of `COc1cccc(-c2nn(-c3ccccc3)cc2-c2ccnc(NCCNC(=O)Nc3ccc(Cl)c(Cl)c3)c2)c1` it was 0.89% (active); in that of `Cc1ccc2cccc([N+](=O)[O-])c2n1`, 93.2% (inactive) and 94.6% (inactive).
